Hits are enriched below; roughly 10% of the tested compounds scored in any of these assays.
G9a block: qHTS Assay for Inhibitors of Histone Lysine Methyltransferase G9a. G9a H3K9 monomethylation, AlphaScreen, 2 h. Potency, µM (doses to about 102 µM), usual class: inhibitors. 350,000 tested, 8.8% active. Histone-lysine N-methyltransferase EHMT2 (Homo sapiens), Q96KQ7; further: nearly all actives have a fitted effect of over 75% in size
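Compounds were preincubated with 20 nM G9a for 15 min, after which biotinylated H3K9 peptide (500 nM) and SAM (20 uM) started a 2 h room-temperature reaction. Monomethylated product was quantified by antibody-based AlphaScreen chemiluminescence.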
Six1-Eya2 blk: qHTS Assay for Inhibitors of the Six1/Eya2 Interaction | 360,000 tested, 0.56% active | AlphaScreen GST-Six1/His-Eya2 binding, biochemical; hits give low values | activity change, % (concentration not given with the values) | Homeobox protein SIX1 (Homo sapiens) + Protein phosphatase EYA2 (Homo sapiens), … | AID 651725, 2012; in the data active means activity change below about -65%; inconclusive means mostly about -30% to -63%
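AlphaScreen luminescence read after one hour at 37 °C in darkness. Pin-transferred compounds met GST-Six1 and His-Eya2 protein (5X stock 250 nM/500 nM) plus glutathione donor and Ni-chelate acceptor beads (5X, 50 ug/mL).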
CtBP-E1A inh: qHTS Assay for Inhibitors of the CtBP/E1A Interaction | CtBP / adenovirus E1A interaction (AlphaScreen) | AlphaScreen GST-E1A/His-CtBP binding, 1536-well; hits give low values | activity change, % (no concentration beside the values) | 340,000 tested, 0.49% active; in the data active means activity change below about -65%; inconclusive means mostly about -30% to -63%
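Homogeneous bead-based format: GST-tagged E1A captured on glutathione donor beads, His-tagged CtBP on nickel acceptor beads; compounds precede bead addition by 2 h at 37 °C.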
BAZ2B block: qHTS Assay for Inhibitors of BAZ2B | Bromodomain adjacent to zinc finger domain protein 2B (Homo sapiens), Q9UIF8 | AlphaScreen BAZ2B-H3K14Ac peptide displacement | Potency, µM (series often up to 114 µM), hits mostly inhibitors | 360,000 tested, 4.4% active; further: nearly all actives have a fitted effect of over 60% in size
Target sequence (Q9UIF8 whole entry, looked up, the tested form may be a part): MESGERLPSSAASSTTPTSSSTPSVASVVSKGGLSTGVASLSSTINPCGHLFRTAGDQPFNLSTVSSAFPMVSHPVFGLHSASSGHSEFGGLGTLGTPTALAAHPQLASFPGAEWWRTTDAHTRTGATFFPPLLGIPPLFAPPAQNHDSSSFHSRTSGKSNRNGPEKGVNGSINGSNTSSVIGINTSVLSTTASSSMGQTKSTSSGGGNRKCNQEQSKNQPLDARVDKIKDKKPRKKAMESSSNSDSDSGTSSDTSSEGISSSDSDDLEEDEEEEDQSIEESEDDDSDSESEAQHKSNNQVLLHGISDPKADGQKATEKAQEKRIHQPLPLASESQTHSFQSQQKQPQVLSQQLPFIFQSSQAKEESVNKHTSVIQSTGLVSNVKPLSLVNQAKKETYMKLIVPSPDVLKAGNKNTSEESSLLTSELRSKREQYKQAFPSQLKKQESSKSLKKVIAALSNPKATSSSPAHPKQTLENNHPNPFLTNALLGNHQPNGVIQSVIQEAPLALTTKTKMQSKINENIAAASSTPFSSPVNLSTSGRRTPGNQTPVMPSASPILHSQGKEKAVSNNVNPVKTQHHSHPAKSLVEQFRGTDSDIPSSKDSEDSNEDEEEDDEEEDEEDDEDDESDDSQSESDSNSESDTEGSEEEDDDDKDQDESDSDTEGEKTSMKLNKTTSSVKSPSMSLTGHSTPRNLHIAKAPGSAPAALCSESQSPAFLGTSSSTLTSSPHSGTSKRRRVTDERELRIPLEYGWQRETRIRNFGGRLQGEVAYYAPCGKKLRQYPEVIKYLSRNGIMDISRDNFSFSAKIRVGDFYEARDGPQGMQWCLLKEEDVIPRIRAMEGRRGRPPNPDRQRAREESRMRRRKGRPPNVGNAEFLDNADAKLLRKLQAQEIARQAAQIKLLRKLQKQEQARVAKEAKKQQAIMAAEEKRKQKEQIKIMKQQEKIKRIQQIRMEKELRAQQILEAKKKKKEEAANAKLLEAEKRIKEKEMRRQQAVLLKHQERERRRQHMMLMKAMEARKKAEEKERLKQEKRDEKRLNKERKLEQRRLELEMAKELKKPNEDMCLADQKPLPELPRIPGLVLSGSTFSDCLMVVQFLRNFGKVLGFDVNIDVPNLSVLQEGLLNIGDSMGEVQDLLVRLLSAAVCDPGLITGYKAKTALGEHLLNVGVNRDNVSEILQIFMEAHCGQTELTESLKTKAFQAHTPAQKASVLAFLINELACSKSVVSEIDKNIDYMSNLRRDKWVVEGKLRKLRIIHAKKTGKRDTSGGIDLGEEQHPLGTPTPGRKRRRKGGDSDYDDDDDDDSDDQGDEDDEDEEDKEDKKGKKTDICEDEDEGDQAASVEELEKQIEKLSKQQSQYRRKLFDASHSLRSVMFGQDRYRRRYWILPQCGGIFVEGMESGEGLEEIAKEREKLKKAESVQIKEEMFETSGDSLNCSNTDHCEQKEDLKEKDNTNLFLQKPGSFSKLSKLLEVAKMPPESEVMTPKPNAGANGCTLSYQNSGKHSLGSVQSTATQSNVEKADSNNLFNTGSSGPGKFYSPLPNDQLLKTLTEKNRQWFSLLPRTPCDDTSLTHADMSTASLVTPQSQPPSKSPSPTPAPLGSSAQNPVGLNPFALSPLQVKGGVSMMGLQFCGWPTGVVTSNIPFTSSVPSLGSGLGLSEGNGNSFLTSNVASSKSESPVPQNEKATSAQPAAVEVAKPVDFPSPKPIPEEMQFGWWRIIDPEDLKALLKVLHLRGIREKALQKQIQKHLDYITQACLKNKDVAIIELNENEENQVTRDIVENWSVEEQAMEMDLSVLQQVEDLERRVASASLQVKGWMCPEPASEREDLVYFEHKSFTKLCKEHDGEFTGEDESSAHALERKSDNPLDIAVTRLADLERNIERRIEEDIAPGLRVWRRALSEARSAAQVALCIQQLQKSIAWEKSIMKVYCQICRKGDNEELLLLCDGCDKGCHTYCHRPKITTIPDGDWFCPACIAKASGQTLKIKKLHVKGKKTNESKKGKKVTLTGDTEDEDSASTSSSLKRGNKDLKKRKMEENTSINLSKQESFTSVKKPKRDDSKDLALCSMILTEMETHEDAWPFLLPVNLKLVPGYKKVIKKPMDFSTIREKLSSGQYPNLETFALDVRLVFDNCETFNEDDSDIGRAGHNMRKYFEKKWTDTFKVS
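BAZ2B 50 nM plus b-H3(5-23)K14Ac 50 nM, PBS pH 7.4/0.01% Tween-20, 30 min RT; compound added (max 110 uM), 30 min RT; streptavidin donor/Ni-chelate acceptor beads 10 ug/mL final, 20 min dark; AlphaScreen read.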
HP1b chromo inh: HTS for Inhibitors of HP1-beta Chromodomain Interactions with Methylated Histone Tails; 390,000 tested, 0.56% active; AID 540317, 2011; Potency, µM (titrated, usually from 114 µM), actives largely listed as inhibitors; Chromobox protein homolog 1 (Homo sapiens), P83916; AlphaScreen HP1-beta / biotin-H3K9me3 peptide binding; further: nearly all actives have a fitted effect of over 70% in size
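HP1-beta protein (50 nM final) preincubated 30 min at room temperature with biotinylated H3(1-18)K9me3 peptide (50 nM) in PBS pH 7.4, 0.01% Tween-20, then compound added for 30 min. AlphaScreen streptavidin donor/nickel chelate acceptor beads (10 ug/mL final), 30 min dark, luminescence read.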
JMJD2A Tudor inh: qHTS Assay for Inhibitors of JMJD2A-Tudor Domain; Potency, µM (top dose mostly 114 µM), usual class: inhibitors; 390,000 tested, 4.4% active; AlphaScreen JMJD2A-Tudor / H3K4me3 peptide binding; further: nearly all actives have a fitted effect of over 50% in size
Numbers stand for hits; i = inactive; ? = inconclusive; nt = not tested or not shown; [ ] = remark or other dose. Unless noted, the call rests on the fitted dose curve; in most records, active means well fitted inhibition curve with a large enough effect; inconclusive means small, poorly fitted or top-dose-only effect; inactive means no such curve, though single readings can be large or run the other way.

SMILES | G9a block | Six1-Eya2 blk | CtBP-E1A inh | BAZ2B block | HP1b chromo inh | JMJD2A Tudor inh
Cc1ccc(C(=O)N/C(=C/c2ccco2)C(=O)N2CCC(C)CC2)cc1 | 18µM | i | i | i | i | i
COc1ccc(NC(=O)CN(c2ccc(OC)cc2)S(=O)(=O)c2ccc(OC)c(OC)c2)cc1 | i | i | i | i | i | i
COc1ccccc1Nc1nc(N)nc(CSC(=S)N2CCC(C)CC2)n1 | i | i | i | i | i | i
CCOC(=O)C1CCN(c2c(C(=O)c3ccc(OCC)cc3)cnc3ccc(OC)cc23)CC1 | ? | nt | nt | ? | i | ?
COc1cccc(N2CCN(C(=O)Cn3nc(C)n4c(cc5c(OC)cccc54)c3=O)CC2)c1 | i | nt | nt | i | i | i
CSc1cccc(NC(=O)C2C3C=CC4(O3)C2C(=O)N(CCN2CCOCC2)C4C(=O)NC2CCCCC2)c1 (stereo unspecified) | 50µM | i | i | i | i | i
CSc1nnc(-c2cccc(NC(=S)NN)c2)o1 | 7.9µM | i | nt | ? | i | i
C=CCn1c(-c2cccc(S(=O)(=O)N3CCOCC3)c2)n[nH]c1=S | 7.08µM | i | i | i | i | 7.08µM
c1ccc(C2CSc3ccccc3N2)cc1 (stereo unspecified) | 8.91µM | i | nt | ? | i | ?
CN1CCN(c2ccc(NC(=O)c3ccc(Oc4ccccc4)cc3)cc2)CC1 | 50µM | i | i | ? | i | ?
CCOC(=O)C1=C(N)n2c(s/c(=C\c3ccco3)c2=O)=C(C(=O)OC(C)C)C1c1ccco1 (stereo unspecified) | 28.2µM | i | i | ? | i | ?
CC1CC(C)CN(CC(=O)Nc2ccc3c(c2)OCCO3)C1 (stereo unspecified) | i[12.7 µM] | i | i | 79.4µM | ? | 0.891µM
Cc1cc(C)c(S(=O)(=O)n2cnc(C)c2)c(C)c1 | i | nt | nt | i | i | i
C=CC[n+]1c(-c2ccccc2)csc1NC(C)(C)C | ? | i | ? | 50µM | ? | i
CCN1CCN(Cc2c(O)ccc3c2O/C(=C\c2ccc(C)cc2)C3=O)CC1 | i | i | i | ? | i | i
CC(=Nc1ccccc1C)C1=C(O)CSC1=O | ? | i | i | i | i | i
COCc1cc(C)n(CC(=O)Nc2ccc(N3CCOCC3)cc2)c(=O)c1C#N | i | i | i | i | i | i
Cc1cc(N2CCN(c3cc(Cl)ccc3C)CC2)n2nc(-c3ccccc3)nc2n1 | i | nt | nt | i | i | i
COc1cc(OC)cc(C(=O)NNC(=S)NC(=O)c2cccnc2)c1 | 28.2µM | i | nt | i | i | i
Cc1ccc(S(=O)(=O)Nc2cc3c(cc2C)n(C)c(=O)c(=O)n3C)c(C)c1 | i | nt | nt | i | i | i
COCCn1c(C23CC4CC(CC(C4)C2)C3)n[nH]c1=S | ? | i | i | i | i | 7.1µM
CC(=O)NC(NC(=S)Nc1ccccc1Br)C(Cl)(Cl)Cl (stereo unspecified) | 28µM | i | i | i | i | i
COc1ccccc1N1CCN(CC(=O)Nc2ccc(S(=O)(=O)N3CCCCCC3)cc2)CC1 | i[2.33 µM] | i | i | i | i | i
COc1ccccc1C(=O)Nc1ccc(N2CCN(S(C)(=O)=O)CC2)cc1 | ? | i | i | i | i | i
Cc1cccc(-c2nc(SCC(=O)Nc3cccc(C(F)(F)F)c3)n3[nH]c(=O)cc3n2)c1 | i | nt | nt | 50µM | ? | 50µM
SMILES | G9a block | Six1-Eya2 blk | CtBP-E1A inh | BAZ2B block | HP1b chromo inh | JMJD2A Tudor inh
CC(=O)COc1cc2c(-c3cc4ccccc4o3)cc(=O)oc2cc1C | i | i | i | i | i | i
CCOCCN1CCN(C(=O)CN2CCCC2=O)CC1 | 7.9µM | i | i | 89µM | i | ?
O=C(Nc1ccc(S(=O)(=O)Nc2ncccn2)cc1)c1cc(=O)c2ccccc2o1 | i | nt | nt | i | i | i
O=C(CSc1ccc(-c2ccccn2)nn1)Nc1nccs1 | i | ? | ? | i | i | 2.5µM
O=C(CSc1ncn[nH]1)N1N=C2/C(=C/c3ccccc3)CCCC2C1c1ccccc1 (stereo unspecified) | 11µM | i | i | i | i | ?
Cc1ccc(OCc2n[nH]c(=S)n2C2CCCCC2)cc1 | 1.1µM | i | i | i | i | 56µM
CCn1c(=O)c2sccc2n2c(CCCC(=O)N3CCN(c4ccc(F)cc4)CC3)nnc12 | i | nt | nt | i | i | i
CCCc1nn2c(=O)cc(COC(=O)c3cccc(NC(=O)c4cccs4)c3)nc2s1 | i | nt | nt | i | i | i
N#C/C(=C\c1ccccc1C(=O)O)c1nc2ccccc2[nH]1 | i[2.33 µM] | i | i | i | i | i
CCc1ccc(NC(=O)c2ccc3c(c2)N(Cc2ccc(C)cc2)CCS3)cc1 | i | nt | nt | i | i | i
CC(=O)Nc1ccc(C2=NNC(=NCC3CCCO3)SC2)cc1 (stereo unspecified) | 14.1µM | i | i | i | i | i
COc1ccc(N2CCN(C(=O)c3ccc4c(c3)CC(c3ccccc3)OC4=O)CC2)cc1 (stereo unspecified) | 10µM | i | i | 40µM | i | ?
COCCNc1nc(-c2ccc(OC)cc2)c(-c2ccc(OC)cc2)s1 | ? | i | nt | 71µM | i | ?
CCN1C(=O)c2ccccc2S(=O)c2ccc(C(=O)NCc3ccc(Cl)cc3)cc21 (stereo unspecified) | i | nt | nt | i | i | i
CCOC(=O)c1cnc(-c2ccccc2O)nc1Cl | 45µM | i | i | ? | i | 18µM
O=C(Cn1cnc2ccccc2c1=O)Nc1nc2ccccc2s1 | 44.7µM | i | i | i | i | i
CCCS(=O)(=O)NC(=O)C1(C)CCN(C(=O)/C=C/c2ccccc2)C1 (stereo unspecified) | nt | i | i | nt | nt | nt
CC1=C(C(=O)O)N2C(=O)C(NC(=O)c3ccn(C)n3)C2SC1 (stereo unspecified) | ? | i | i | ? | i | i
O=C(CSC1=Nc2ccccc2C2=NC(Cc3ccccc3)C(=O)N12)Nc1ccccc1F (stereo unspecified) | i | nt | nt | i | i | i
CCNc1ccc(S(=O)(=O)N(C)C)cc1[N+](=O)[O-] | nt | i | nt | ? | i | 32µM
CCOC(=O)C1=C(COC(=O)c2cc(OC)c(OC)cc2[N+](=O)[O-])NC(=O)NC1C (stereo unspecified) | i | i | i | i | i | i
Cn1c(=O)c2c(nc(NCCCO)n2Cc2cccc(C(F)(F)F)c2)n(C)c1=O | i[12.7 µM] | i | i | i | i | i
O=C(Nc1n[nH]c(=S)s1)c1ccco1 | 1.4µM | i | i | ? | ? | 3.5µM
CNS(=O)(=O)c1cccc2cccnc12 | i | i | i | i | i | i
CSc1ccc(CN2CCCCCC2)cc1 | 11µM | i | i | i | ? | 5µM
Cc1nn(CCC(=O)Nc2ccccc2Br)c(=O)c2nn(-c3ccccc3)c(C)c12 | i | nt | nt | i | i | i
C(=N\N1CCN(c2ccccn2)CC1)/c1cccc2ccccc12 | 40µM | ? | ? | 35µM | ? | 40µM
CCOc1cccc(CN2CCN(c3cccc(C(F)(F)F)c3)CC2)c1O | i[12.7 µM] | i | i | i | i | i

Screening data from PubChem BioAssay.
